Laboratory results as given in PubChem BioAssay.
Active and inactive are the calls of the source.

Experiments:
[1] = tested on: PRMT1 (protein arginine N-methyltransferase 1); test: small molecules binding arginine methyltransferase PRMT1 – biochemical, small-molecule microarray, 635 nm fluorescence, primary screen (AID 1088); settings: higher = more signal;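 note: binding of Prmt1 protein to compounds spotted on small-molecule microarray slides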
[2] = growth effects on S. cerevisiae YJM789 – YJM789 clinical isolate, OD600, 24 h, basal, primary screen (AID 1089); settings: higher = more signal, called active from +8 up or from −8 down;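 note: growth of clinical yeast isolate S. cerevisiae YJM 789 seeded 1000 cells per well; test concentration not given here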
[3] = S. pombe growth modifiers, basal conditions – strain 972, OD600, 24 h, no modulator, primary screen (AID 1090);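 note: basal condition with compound alone and no growth modifier present; test concentration not given here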; settings: S. pombe 972 growth, higher = more signal, called active from +8 up or from −8 down
[4] = budding yeast growth modifiers under rapamycin – strain BY4716, OD600, 96 h, primary screen (AID 1091); note: test concentration not given here; settings: S. cerevisiae BY4716 + rapamycin, higher = more signal, called active from +8 up or from −8 down
[5] = biological target: Torsin-1A-interacting protein 2 (Homo sapiens) (UniProt Q8NFQ8); test: small molecules binding lysate-expressed LULL1 – cell lysate, human LULL1 lysate, 635/667 nm fluorescence, primary screen (AID 1092); settings: small-molecule microarray, hLULL1 lysate binding, 635 nm fluorescence; higher = more signal;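 note: probe is lysate of COS7 cells overexpressing human LULL1; score merges per-feature 667 nm fluorescence with signal-to-noise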
[6] = optical density change of DRC41 E. coli – strain DRC41, OD650, 24 h, E. coli filamentation project, primary screen (AID 1093);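 note: MC1000 strain lacking acrAB efflux and sulA so SOS filamentation is blocked; test concentration not given here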; settings: E. coli DRC41 growth, higher = more signal, called active from +8 up or from −8 down
[7] = probe aLefty2 binding to arrayed compounds – biochemical, biotinylated probe, 635/667 nm fluorescence, primary screen (AID 1094); settings: small-molecule microarray, higher = more signal;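 note: score merges spot fluorescence near 667 nm with spot signal-to-noise ratio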
[8] = tested on: Noggin (protein binding on small-molecule microarray); test: small molecules binding Noggin protein – biochemical, 635/667 nm fluorescence, primary screen (AID 1095); settings: 635 nm fluorescence, higher = more signal;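 note: score merges 667 nm feature fluorescence with signal to noise over triplicate slides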
[9] = biological target: Neurogenic locus notch homolog protein 3 (Homo sapiens) (UniProt Q9UM47); test: small molecules binding NOTCH3 protein – biochemical, 635/667 nm fluorescence, primary screen (AID 1096); settings: small-molecule microarray, 635 nm fluorescence, higher = more signal
[10] = probe aEGFR binding to arrayed compounds – biochemical, biotinylated probe, 635/667 nm fluorescence, primary screen (AID 1097); settings: small-molecule microarray, higher = more signal;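 note: probe is a biotinylated anti-EGFR antibody binding compounds printed on slides; score combines fluorescence near 667 nm and signal to noise of each spot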
[11] = tested on: Plasmodium falciparum Sir2 (PF13_0152, Sir2A); test: Plasmodium falciparum Sir2A binding compounds – biochemical, small-molecule microarray, 635 nm fluorescence, primary screen (AID 1098); settings: fluorescence 635 nm, higher = more signal;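 note: score merges spot fluorescence intensity with its signal-to-noise ratio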
[12] = probe aDKK1 binding to arrayed compounds – biochemical, biotinylated probe, 635/667 nm fluorescence, primary screen (AID 1099); settings: small-molecule microarray, higher = more signal;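 note: score merges 667nm spot fluorescence with signal to noise across triplicate slides; reference of the scale not given here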
[13] = probe aCHRDL2 binding to arrayed compounds – biochemical, biotinylated probe, 635/667 nm fluorescence, primary screen (AID 1100); settings: small-molecule microarray, higher = more signal
[14] = change in splice reporter luminescence, either direction, cell-based, HEK293, spliceosome inhibition project, primary screen (AID 1101); settings: HEK293 splicing luciferase reporter, 24 h, higher = more signal, called active from +8 up or from −8 down;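 note: HEK293 cells carrying a splicing-competent luciferase reporter gene; test concentration not given here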
[15] = biological target: Fibroblast growth factor 10 (Homo sapiens) (UniProt O15520); test: compounds binding fibroblast growth factor 10 – biochemical, small-molecule microarray, 635 nm fluorescence, primary screen (AID 1102); settings: FGF10 binding, fluorescence 635 nm, higher = more signal
[16] = tested on: glycogen synthase kinase-3 (GSK3A per assay name; protocol says GSK3B); test: compounds binding glycogen synthase kinase-3 – biochemical, small-molecule microarray, 635 nm fluorescence, GSK3A, primary screen (AID 1103); settings: fluorescence 635 nm, higher = more signal; note: the record names both GSK3A and GSK3B
[17] = biological target: Epidermal growth factor receptor (Homo sapiens) (UniProt P00533); test: compounds binding epidermal growth factor receptor – biochemical, small-molecule microarray, 635 nm fluorescence, primary screen (AID 1104); settings: EGFR binding, higher = more signal;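 note: score merges 667 nm emission intensity with spot signal to noise over triplicate slides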
[18] = biological target: Follistatin-related protein 3 (Homo sapiens) (UniProt O95633); test: compounds binding follistatin-related protein 3 – biochemical, small-molecule microarray, 635 nm fluorescence, primary screen (AID 1105); settings: FSTL3 binding, higher = more signal;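 note: score merges emission near 667 nm and signal to noise per printed spot across three slides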
[19] = biological target: Dickkopf-related protein 1 (Homo sapiens) (UniProt O94907); test: small molecules binding DKK1 protein – biochemical, small-molecule microarray, 635 nm fluorescence scan, primary screen (AID 1106); settings: higher = more signal;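 note: score merges emission near 667 nm with signal to noise over three replicate slides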
[20] = tested on: Inhibin beta A chain (activin A); test: small molecules binding activin A – biochemical, small-molecule microarray, 635 nm fluorescence scan, primary screen (AID 1107); settings: INHBA, higher = more signal;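 note: mouse activin A protein probed at 4.33 µg/mL on printed slides; score merges bound-protein fluorescence near 667 nm with spot signal-to-noise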

Sequence of Neurogenic locus notch homolog protein 3 (Homo sapiens) (Q9UM47 whole entry, looked up): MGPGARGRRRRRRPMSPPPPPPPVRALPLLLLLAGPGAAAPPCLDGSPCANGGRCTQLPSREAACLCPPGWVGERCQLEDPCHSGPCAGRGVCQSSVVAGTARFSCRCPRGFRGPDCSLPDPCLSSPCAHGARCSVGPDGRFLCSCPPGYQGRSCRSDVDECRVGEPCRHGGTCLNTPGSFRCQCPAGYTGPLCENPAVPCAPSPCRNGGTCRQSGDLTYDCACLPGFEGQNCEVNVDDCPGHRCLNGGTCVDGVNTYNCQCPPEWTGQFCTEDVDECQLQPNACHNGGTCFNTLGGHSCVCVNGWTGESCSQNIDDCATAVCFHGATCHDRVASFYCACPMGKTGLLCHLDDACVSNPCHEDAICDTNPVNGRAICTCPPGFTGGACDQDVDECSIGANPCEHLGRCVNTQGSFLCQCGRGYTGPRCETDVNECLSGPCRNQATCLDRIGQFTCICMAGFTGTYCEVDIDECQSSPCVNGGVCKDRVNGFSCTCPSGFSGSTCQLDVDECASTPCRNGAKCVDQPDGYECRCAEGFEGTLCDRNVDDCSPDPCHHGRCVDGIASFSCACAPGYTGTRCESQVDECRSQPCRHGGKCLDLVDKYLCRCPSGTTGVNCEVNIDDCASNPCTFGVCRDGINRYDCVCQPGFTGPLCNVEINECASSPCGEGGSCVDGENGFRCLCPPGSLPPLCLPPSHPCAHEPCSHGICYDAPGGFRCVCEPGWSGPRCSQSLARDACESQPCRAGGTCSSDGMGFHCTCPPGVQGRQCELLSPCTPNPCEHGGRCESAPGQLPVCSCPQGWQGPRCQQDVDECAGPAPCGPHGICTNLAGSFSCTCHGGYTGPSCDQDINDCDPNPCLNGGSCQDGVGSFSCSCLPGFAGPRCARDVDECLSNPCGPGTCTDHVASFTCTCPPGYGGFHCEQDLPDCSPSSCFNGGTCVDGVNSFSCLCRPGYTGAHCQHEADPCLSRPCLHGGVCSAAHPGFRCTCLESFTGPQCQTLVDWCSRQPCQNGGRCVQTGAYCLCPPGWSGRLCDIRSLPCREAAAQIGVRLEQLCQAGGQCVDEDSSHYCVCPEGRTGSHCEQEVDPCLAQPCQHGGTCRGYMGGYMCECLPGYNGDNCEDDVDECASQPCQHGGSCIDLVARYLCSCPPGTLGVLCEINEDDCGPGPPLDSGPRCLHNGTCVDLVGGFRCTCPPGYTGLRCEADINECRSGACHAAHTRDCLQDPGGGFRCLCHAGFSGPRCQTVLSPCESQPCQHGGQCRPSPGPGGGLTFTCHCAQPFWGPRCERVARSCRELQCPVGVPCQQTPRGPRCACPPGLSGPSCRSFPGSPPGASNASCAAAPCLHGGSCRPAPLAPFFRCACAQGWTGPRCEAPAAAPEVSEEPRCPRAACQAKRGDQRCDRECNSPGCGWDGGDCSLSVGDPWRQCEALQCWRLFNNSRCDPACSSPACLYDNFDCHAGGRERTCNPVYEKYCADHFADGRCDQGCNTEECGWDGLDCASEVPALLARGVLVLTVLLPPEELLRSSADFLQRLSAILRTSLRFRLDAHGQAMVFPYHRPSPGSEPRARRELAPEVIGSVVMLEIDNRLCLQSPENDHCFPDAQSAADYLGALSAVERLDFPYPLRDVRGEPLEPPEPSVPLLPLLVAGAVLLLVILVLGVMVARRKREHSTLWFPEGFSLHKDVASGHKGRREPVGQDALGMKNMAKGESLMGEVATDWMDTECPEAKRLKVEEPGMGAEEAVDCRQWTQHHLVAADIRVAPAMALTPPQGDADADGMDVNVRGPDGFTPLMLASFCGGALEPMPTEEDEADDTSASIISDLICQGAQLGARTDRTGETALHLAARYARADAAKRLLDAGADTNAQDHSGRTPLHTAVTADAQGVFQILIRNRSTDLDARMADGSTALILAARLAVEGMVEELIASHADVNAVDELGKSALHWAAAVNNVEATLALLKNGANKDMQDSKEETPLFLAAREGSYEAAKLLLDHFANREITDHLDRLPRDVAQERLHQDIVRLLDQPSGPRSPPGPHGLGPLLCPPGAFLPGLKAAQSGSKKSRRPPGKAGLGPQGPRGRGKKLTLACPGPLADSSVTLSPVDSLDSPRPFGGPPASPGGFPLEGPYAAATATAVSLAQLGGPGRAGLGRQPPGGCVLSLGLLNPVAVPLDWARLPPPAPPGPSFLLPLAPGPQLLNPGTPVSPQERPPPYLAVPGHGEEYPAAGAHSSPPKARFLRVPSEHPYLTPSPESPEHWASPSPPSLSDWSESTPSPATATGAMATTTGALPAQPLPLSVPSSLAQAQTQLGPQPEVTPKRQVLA
Sequence of Epidermal growth factor receptor (Homo sapiens) (P00533 whole entry, looked up): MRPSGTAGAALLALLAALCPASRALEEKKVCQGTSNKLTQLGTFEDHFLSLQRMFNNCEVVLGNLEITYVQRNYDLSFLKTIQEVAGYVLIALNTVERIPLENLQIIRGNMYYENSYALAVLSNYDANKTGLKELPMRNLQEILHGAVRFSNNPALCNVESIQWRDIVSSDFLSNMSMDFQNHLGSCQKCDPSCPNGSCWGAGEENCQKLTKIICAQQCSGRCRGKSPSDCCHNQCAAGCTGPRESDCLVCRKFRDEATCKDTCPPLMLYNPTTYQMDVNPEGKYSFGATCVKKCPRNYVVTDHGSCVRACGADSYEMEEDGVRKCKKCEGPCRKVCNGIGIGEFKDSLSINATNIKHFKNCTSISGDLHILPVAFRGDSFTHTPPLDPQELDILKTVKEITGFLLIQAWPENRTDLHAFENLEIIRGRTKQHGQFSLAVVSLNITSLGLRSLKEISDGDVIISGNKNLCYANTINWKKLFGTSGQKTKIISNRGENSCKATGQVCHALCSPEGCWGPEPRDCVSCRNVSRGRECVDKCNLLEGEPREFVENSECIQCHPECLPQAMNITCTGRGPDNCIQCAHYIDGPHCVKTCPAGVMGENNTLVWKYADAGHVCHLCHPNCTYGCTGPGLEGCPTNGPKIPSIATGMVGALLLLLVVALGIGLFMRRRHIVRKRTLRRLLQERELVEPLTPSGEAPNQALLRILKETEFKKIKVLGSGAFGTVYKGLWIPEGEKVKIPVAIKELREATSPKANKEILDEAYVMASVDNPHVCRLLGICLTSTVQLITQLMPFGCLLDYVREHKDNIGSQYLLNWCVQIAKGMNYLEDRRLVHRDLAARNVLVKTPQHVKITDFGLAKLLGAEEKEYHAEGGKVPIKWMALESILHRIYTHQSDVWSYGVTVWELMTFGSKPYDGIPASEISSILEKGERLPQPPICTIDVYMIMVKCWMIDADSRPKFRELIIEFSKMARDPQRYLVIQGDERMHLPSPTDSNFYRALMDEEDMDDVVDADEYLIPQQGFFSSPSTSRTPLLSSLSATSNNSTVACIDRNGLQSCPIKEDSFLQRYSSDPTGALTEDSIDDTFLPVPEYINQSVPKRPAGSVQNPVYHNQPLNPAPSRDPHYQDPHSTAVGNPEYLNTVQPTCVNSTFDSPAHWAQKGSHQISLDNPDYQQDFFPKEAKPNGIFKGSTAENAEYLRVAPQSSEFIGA
Sequence of Torsin-1A-interacting protein 2 (Homo sapiens) (Q8NFQ8 whole entry, looked up): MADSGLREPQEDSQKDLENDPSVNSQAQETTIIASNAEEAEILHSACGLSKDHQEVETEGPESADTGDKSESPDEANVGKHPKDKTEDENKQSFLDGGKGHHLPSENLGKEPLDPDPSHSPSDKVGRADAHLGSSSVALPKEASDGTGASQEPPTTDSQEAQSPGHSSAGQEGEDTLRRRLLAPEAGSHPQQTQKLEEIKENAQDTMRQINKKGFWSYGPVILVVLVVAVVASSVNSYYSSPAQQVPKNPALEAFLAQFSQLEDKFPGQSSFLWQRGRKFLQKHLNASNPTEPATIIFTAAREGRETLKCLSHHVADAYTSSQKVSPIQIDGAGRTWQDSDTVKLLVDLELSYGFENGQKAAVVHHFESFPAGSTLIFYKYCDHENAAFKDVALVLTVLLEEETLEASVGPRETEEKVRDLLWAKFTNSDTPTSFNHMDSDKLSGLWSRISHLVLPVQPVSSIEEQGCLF
Sequence of Fibroblast growth factor 10 (Homo sapiens) (O15520 whole entry, looked up): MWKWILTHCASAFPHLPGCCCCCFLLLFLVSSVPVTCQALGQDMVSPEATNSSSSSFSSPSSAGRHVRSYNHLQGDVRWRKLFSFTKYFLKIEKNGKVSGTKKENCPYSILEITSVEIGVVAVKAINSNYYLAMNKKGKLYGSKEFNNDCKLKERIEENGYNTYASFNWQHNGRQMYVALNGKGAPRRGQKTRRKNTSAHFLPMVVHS
Sequence of Dickkopf-related protein 1 (Homo sapiens) (O94907 whole entry, looked up): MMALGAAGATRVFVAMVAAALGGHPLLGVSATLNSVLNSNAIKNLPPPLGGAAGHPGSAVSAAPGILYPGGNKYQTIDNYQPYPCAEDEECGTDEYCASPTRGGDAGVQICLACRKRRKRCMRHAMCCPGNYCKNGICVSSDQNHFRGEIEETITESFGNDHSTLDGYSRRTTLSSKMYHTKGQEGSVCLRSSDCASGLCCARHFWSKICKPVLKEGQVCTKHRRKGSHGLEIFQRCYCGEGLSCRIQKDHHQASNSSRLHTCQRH
Sequence of Follistatin-related protein 3 (Homo sapiens) (O95633 whole entry, looked up): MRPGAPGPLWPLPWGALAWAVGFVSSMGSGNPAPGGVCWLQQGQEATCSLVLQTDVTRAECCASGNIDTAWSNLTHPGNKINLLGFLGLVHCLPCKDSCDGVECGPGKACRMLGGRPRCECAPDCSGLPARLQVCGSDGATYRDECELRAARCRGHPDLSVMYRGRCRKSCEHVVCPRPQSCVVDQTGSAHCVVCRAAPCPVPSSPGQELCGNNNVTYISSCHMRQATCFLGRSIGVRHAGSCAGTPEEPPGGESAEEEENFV

Structure (SMILES) | composite z-score [1] | z-score [2] | z-score [3] | z-score [4] | composite z-score [5] | z-score [6] | composite z-score [7] | composite z-score [8] | composite z-score [9] | composite z-score [10] | composite z-score [11] | composite z-score [12] | composite z-score [13] | z-score [14] | composite z-score [15] | composite z-score [16] | composite z-score [17] | composite z-score [18] | composite z-score [19] | composite z-score [20]
C=C(COC)C(=O)CC[C@@H](OC(C)=O)c1ccc(OCCO)cc1 | 1.07 | 0.0756 (inactive) | -2.44 (inactive) | -0.056 (inactive) | 0.276 | -0.0345 (inactive) | -0.159 | 0.482 | 0.512 | -0.21 | 1.09 | 0.237 | 0.523 | 2 (inactive) | 0.977 | 0.186 | -0.484 | 0.278 | -0.0393 | 1.42
COCCOC(=O)N1C(=O)[C@@]2(c3cc(C#CCCO)ccc31)[C@H](c1ccccc1OCCO)N1[C@H](c3ccccc3)[C@H](c3ccccc3)OC(=O)[C@H]1[C@@H]2C(=O)N1CCc2cc(OC)c(OC)cc2C1 | 1.54 | 1.88 (inactive) | 0.763 (inactive) | 3 (inactive) | 2.93 | 1.26 (inactive) | -0.0616 | 1.26 | 1.12 | 0.0384 | 1.12 | 0.161 | 0.395 | -0.221 (inactive) | 1.34 | 1.28 | 0.529 | 1.39 | 0.421 | 0.504
COC(=O)C1=CC(CCCO)=CC(C2CC2)N(Cc2cccc(OC(F)(F)F)c2)C=C1C(=O)OC (stereo not given) | 1.13 | -2.46 (inactive) | -1.06 (inactive) | -2.24 (inactive) | 2.82 | -2.57 (inactive) | 0.0386 | -0.273 | 0.749 | -0.0353 | 1.19 | 0.0765 | 0.234 | 0.449 (inactive) | 0.107 | -0.363 | -0.659 | 0.315 | -0.59 | 0.674
CCOC(=O)C1=CC[C@@H](c2ccccc2)N(S(=O)(=O)c2ccc(C)cc2)[C@H]1C#N | 0.811 | 0.0536 (inactive) | -1.06 (inactive) | 0.281 (inactive) | 2.99 | -0.121 (inactive) | -0.0179 | -0.14 | 0.612 | 0.0985 | 1.54 | 0.507 | 0.56 | 0.705 (inactive) | 0.417 | 0.73 | -0.106 | -0.111 | -0.377 | -0.0426
CCOC(=O)C[C@H]1[C@H](OC(=O)c2ccc(-c3ccccc3)cc2)[C@@H](NC(=O)c2ccc3ccccc3c2)c2cc(OCCCO)ccc2N1C(=O)c1ccccc1 | 0.712 | 0.806 (inactive) | 1.17 (inactive) | 1.26 (inactive) | 1.69 | -1.1 (inactive) | -0.141 | 0.382 | 0.842 | 0.0914 | 0.34 | -0.393 | 0.211 | 0.173 (inactive) | 1.28 | 0.972 | 0.514 | 0.341 | -0.149 | -0.121
C=CC[C@@]1(C(=O)O)N=C(c2ccc(OCCCO)cc2)O[C@@H]1c1ccccc1CN=[N+]=[N-] | 0.753 | -1.23 (inactive) | -2.27 (inactive) | -1.95 (inactive) | 3.34 | 0.788 (inactive) | 0.0806 | 0.373 | 0.942 | 0.0209 | 0.802 | 0.682 | 0.062 | -1.38 (inactive) | 0.397 | 0.828 | 0.583 | 1.17 | 0.592 | 1.15
COc1ccc(NC(=O)O[C@H]2[C@H](OC(=O)Nc3ccc4c(c3)OCO4)[C@H](OC(=O)Nc3ccc4c(c3)OCO4)[C@@H](OC)O[C@@H]2CO)cc1 | 1.54 | 1.87 (inactive) | 1.41 (inactive) | 4.72 (inactive) | 2.96 | 0.212 (inactive) | -0.121 | -0.0137 | 0.569 | -0.0922 | 1.51 | 0.125 | 0.58 | -0.213 (inactive) | 0.81 | 1.23 | -0.385 | 0.59 | 0.409 | 0.753
C=C(COC)/C(=C/C[C@H](OC(=O)c1ccncc1)c1cccc(OCCO)c1)c1cnc2ccccc2c1 | 1.54 | -2.15 (inactive) | -0.677 (inactive) | 0.0694 (inactive) | 1.75 | -0.0055 (inactive) | 0.0333 | 1.53 | 1.03 | -0.0025 | 0.691 | 0.199 | 0.293 | 0.0664 (inactive) | 1.05 | 1.3 | 0.855 | 1.45 | 0.938 | 1.2
Cc1ccc(F)cc1S(=O)(=O)N[C@@H]1CCN(Cc2ccc3c(c2)OCO3)C1 | -0.5 | 0.158 (inactive) | -2.41 (inactive) | 1.23 (inactive) | -0.539 | -1.4 (inactive) | -0.148 | 0.171 | -0.307 | -0.226 | 0.0014 | -0.247 | -0.289 | -0.0924 (inactive) | -0.24 | -0.191 | 0.0122 | -0.272 | 0.537 | 0.528
C=CCOC(=O)[C@H]1[C@@H]2C(=O)O[C@@H](c3ccccc3)[C@@H](c3ccccc3)N2[C@@H](c2ccc(OCCOC(=O)[C@@H]3C[C@@H]4C(=O)N[C@@H](Cc5ccccc5)C(=O)N4[C@@H]3c3ccc(O)cc3)cc2)[C@]12C(=O)Nc1ccccc12 | 1.55 | 0.455 (inactive) | -0.113 (inactive) | 3.75 (inactive) | 2.13 | 0.0664 (inactive) | -0.151 | 1.65 | 0.758 | -0.0929 | 1.34 | -0.271 | -0.25 | 0.878 (inactive) | 1.18 | 1.29 | 0.328 | 0.953 | 0.973 | -0.0812
